Assay results: PubChem BioAssay (Tox21)
Inconclusive results are not listed. Activity calls are given as the source filed them. Calls follow the shape of the dose curve; as a rule, active = well fitted activation curve with a large enough effect in the signal ratio in the repeat runs (not every such curve was filed as active); inconclusive = weak or mixed curves; inactive = flat fitted curve, though single readings scatter; the % refers to the signal ratio.

Assay: qHTS assay to identify small molecule agonists of the hypoxia (HIF-1) signaling pathway (AID 1224846)
Conditions: HRE-bla ME-180 cells, beta-lactamase ratio, 17 h; series mostly up to 76.8 µM
From the text: U.S. Tox21 Program National Center for Advancing Translational Sciences [NCATS] NIH Chemical Genomics Center [NCGC] U.S. Environmental Protection Agency [EPA] National Institutes of Environmental Health Sciences [NIEHS] National Toxicology Program [NTP] U.S. Food and Drug Administration [FDA] Tox21 Assay Overview: Hypoxia-inducible factor-1 (HIF-1) is the major hypoxia-regulated transcription factor that controls cellular responses to low oxygen concentration. HIF-1 is composed of two subunits: hypoxia responsive HIF-1-alpha and constitutively expressed HIF-1-beta, which is also known as aryl hydrocarbon receptor nuclear translocator. During hypoxic conditions, HIF-1-alpha heterodimerizes with HIF-1-beta and translocates into the nucleus where the HIF-1 complex binds to the hypoxia-response element (HRE) and activates expression of target genes such as VEGF (vascular endothelial growth factor). The HIF-1 pathway is essential to normal growth and development, and is involved in the pathophysiology of cancer, inflammation, and ischemia. Using a beta-lactamase reporter-gene under control of the hypoxia response element, a cell-based assay [CellSensor(TM) HRE-bla ME-180 from Life Technologies, Carlsbad, CA] was used to measure hypoxia-induced signaling. Tox21 10K library compounds were measured for their ability to induce the reporter gene activity.
Tox21 Assay Protocol Summary: HRE-bla ME-180 cells were dispensed at 2,000 cells per well in 6 uL of assay medium containing 0.5% dialyzed FBS into black wall/clear-bottom 1536-well plates using a Multidrop Combi (Thermo Scientific, Waltham, MA) dispenser. After the assay plates were incubated at 37C and 5% CO2 for 5 hrs, 23 nL of compounds dissolved in DMSO, positive controls or DMSO only was transferred to each well of the assay plate using a Pintool station (Kalypsys, San Diego, CA). The assay plates were incubated at 37C and 5% CO2 for 17 hrs. One uL of LiveBLAzerTM B/G FRET substrate (CCF4-AM) (Life Technologies) was added to each well using a Flying Reagent Dispenser (Aurora Discovery, San Diego, CA).

Row | SMILES | outcome
1 | Cc1ccc([N+](=O)[O-])cc1N | inactive
2 | CCCCCCCC(=O)O | inactive
3 | CCc1cccc(O)c1 | inactive
4 | C1CCCNCC1 | inactive
5 | CC(COCC(C)OC(=O)c1ccccc1)OC(=O)c1ccccc1 (stereo not given) | inactive
6 | CCCCCCCCC(=O)O | inactive
7 | CS(=O)(=O)c1ccc(Cl)cc1 | inactive
8 | CC/C(C)=N/O | inactive
9 | Cc1ccccc1C=O | inactive
10 | CN=C(NC#N)NCCSCc1nc[nH]c1C | inactive
11 | CC(=O)OC(C)(C)C1CC=C(C)CC1 (stereo not given) | inactive
12 | CCCCCCCCCCCC(=O)N(C)CC(=O)O | inactive
13 | OCc1ccc(Cl)cc1Cl | inactive
14 | CCCCCCCCO | inactive
15 | CCCCC(=O)O | inactive
16 | Cc1ccc(C)c(S(=O)(=O)O)c1 | inactive
17 | CCc1cccc(CC)c1N | inactive
18 | OC[C@H]1O[C@@H](Oc2ccc(O)cc2)[C@H](O)[C@@H](O)[C@@H]1O | inactive
19 | Cc1cccc(C)c1[N+](=O)[O-] | inactive
20 | CCCOC(=O)NCCCN(C)C | inactive

Row | SMILES | outcome
21 | CC(=O)C(C)C | inactive
22 | COc1ccc([C@@H]2CC(=O)c3c(O)cc(O[C@@H]4O[C@H](CO[C@@H]5O[C@@H](C)[C@H](O)[C@@H](O)[C@H]5O)[C@@H](O)[C@H](O)[C@H]4O)cc3O2)cc1OC | inactive
23 | NC(=O)NC(N)=O | inactive
24 | COc1ccc2cc3[n+](cc2c1OC)CCc1cc2c(cc1-3)OCO2 | inactive
25 | COC(=O)/C=C\C(=O)OC | inactive
26 | O=[N+]([O-])c1ccccc1C(F)(F)F | inactive
27 | CCCCCCC(=O)O | inactive
28 | OCC(CO)(CO)CO | inactive
29 | CC(=O)CC(=O)N(C)C | inactive
30 | CC1=CC(=O)CC(C)(C)C1 | inactive
31 | C=CC(=O)NCOCCCC | inactive
32 | OB(O)O | inactive
33 | CC(C)=CCC/C(C)=C/C=O | inactive
34 | OC1CCCCC1 | inactive
35 | CC/C=C(\C(=O)N[C@@H]1C(=O)N2C(C(=O)OCOC(=O)C(C)(C)C)=C(COC(N)=O)CS[C@H]12)c1csc(N)n1 | inactive
36 | N#CCC(=O)O | inactive
37 | O=C(Cl)c1ccc(C(=O)Cl)cc1 | inactive
38 | O=[N+]([O-])c1cc(C(F)(F)F)ccc1Cl | inactive
39 | COc1c2ccoc2cc2oc(=O)ccc12 | inactive
40 | O=C1CCCCCCCCCCC1 | inactive
